# Screening results deposited in PubChem BioAssay by National Center for Advancing Translational Sciences (NCATS).
# HCV inh: inhibitors of hepatitis C virus infection; 3.4% of 340,000 active; Huh7.5.1 HCVcc-Cre infection, luciferase reporter, 44 h; AID 651820; Potency, µM (series often up to 41.8 µM), inactives show at the highest dose activity change, negative = inhibition, hits mostly inhibitors; note: potency is the fitted concentration of half-maximal effect; % is set by controls: 0 for no effect and ±100 for the full control effect
#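 HCVcc-Cre virus at an moi near 0.5 was added right after compound to cells cultured 4 h from seeding (1,000 cells/well). Luciferase activity was determined 44 h later, 15 min after substrate addition at RT.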
# Pf growth 48h: P. falciparum growth inhibition at 48 hours (one generation); Potency, µM (highest dose often 28.7 µM), inactives show at the highest dose activity change, negative = inhibition, actives largely listed as inhibitors; AID 504832; 5.9% of 310,000 active; P. falciparum luciferase growth in erythrocytes, 48 h; note: potency is the fitted concentration of half-maximal effect; % is set by controls: 0 for no effect and ±100 for the full control effect
#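 Read-out is firefly luciferase luminescence from an integrated reporter in P. falciparum, so falling signal marks reduced parasite growth. Infected erythrocytes were at 2% hematocrit and 0.1% parasitemia (final) in Albumax-supplemented RPMI 1640.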
# CHX counter: counter-screen for Shiga toxin inhibitors: cycloheximide protein synthesis inhibition; cell reporter, cycloheximide protein synthesis inhibition counterscreen; max response, %; 12% of 300,000 active; AID 2314; in the data active = max response mostly above about 13%, no sharp cut-off; inactive = mostly below about 14%; note: read at 38.3 µM for the half of the compounds with a filed dose; 0% is about no effect
# HCMV antiviral: blocks human cytomegalovirus replication | HFF cells, HCMV-luciferase reporter, 72 h; active compounds read low | activity change, negative = inhibition, % at 57.5 µM | 4.5% of 410,000 active; in the data active = activity change below about -60%; inconclusive = no clear call, values can overlap the other calls; inactive = above about -39%; note: % is set by controls: 0 for no effect and ±100 for the full control effect
#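 Two-dose cell screen: HFF monolayers treated with compounds and infected with luciferase-expressing HCMV at 1 PFU/cell, 72 h at 37C, then lysed for luciferase measurement.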
# Pf growth 96h: P. falciparum growth inhibition at 96 hours; Potency, µM (top dose mostly 28.7 µM), for inactives: at the highest dose activity change, negative = inhibition, most hits filed as inhibitors; P. falciparum luciferase reporter growth, 96 h; 6.9% of 320,000 active; AID 504834; note: potency is the fitted concentration of half-maximal effect; % is set by controls: 0 for no effect and ±100 for the full control effect
#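 Parasite growth measured via integrated firefly luciferase reporter in P. falciparum. Infected erythrocytes at 2% hematocrit, 0.05% parasitemia final were treated 96 hours at 37 C under 5% CO2, and luminescence was read.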
# Shiga inhibitor: inhibitors of Shiga toxin in Vero cells. AID 2315. 9.2% of 290,000 active. inhibition, % at 38.7 µM. Vero cells, Shiga toxin protein synthesis inhibition reporter; in the data active = inhibition mostly above about 28%, no sharp cut-off; inactive = mostly below about 43%; note: 0% is about no effect
# Active calls of the source: *; ? = inconclusive; / = no result shown; [ ] = remark or other dose. Compounds with a hit are over-represented: about 21% of the library has one in this group of screens. Unless noted, calls come from the whole dose curve; as a rule, active = well fitted inhibition curve with a large enough effect; inconclusive = small, poorly fitted or top-dose-only effect, or another doubt; inactive = no such curve, though single readings can be large or run the other way.
SMILES,HCV inh,Pf growth 48h,CHX counter,HCMV antiviral,Pf growth 96h,Shiga inhibitor
O=C(COc1ccc(N2C(=O)c3ccccc3C2=O)cc1)c1ccccc1,5%,19%,12,3,-4%,-1
CCOC(=O)c1c(C)[nH]c(C)c1S(=O)(=O)NCC1CCN(Cc2ccccc2OC)CC1,-2%,-7%,-1,-31,?,7
CC(=O)N1CC(=O)N(Cc2ccccc2)/C(=C/c2ccccc2)C1=O,18%,-19%,-2,-15,45%,-8
CCCN1CCN(CCNC(=O)Nc2cc(Cl)c(OC)cc2OC)CC1,/,/,/,-9,/,/
CC1(c2cc([N+](=O)[O-])cc([N+](=O)[O-])c2)CC(C)(C)N(C(=O)c2ccccc2)c2ccccc21 (stereo not drawn),?,2.3µM*,-4,2,4%,-8
O=C(CSc1ccc(F)cc1)Nc1ccc(N2CCOCC2)c(Cl)c1,/,13%,20,-5,142%,26
Cc1nnc(SC2CC(=O)N(c3ccccc3)C2=O)s1 (stereo not drawn),?,27%,4,-13,156%,0
O=C(c1ccc(Cl)c(S(=O)(=O)NCc2ccccc2)c1)N1CCN(c2ccccn2)CC1,/,?,9,-17,4.7µM*,-7
COc1ccc(NC2CC(=O)N(c3ccccc3)C2=O)cc1 (stereo not drawn),12%,/,8,23,/,29
COc1cccc(C(=O)c2cn(CC(=O)NCc3ccccc3)c3nc(C)ccc3c2=O)c1,/,/,/,-25,/,/
COCCn1c(Cc2ccccc2)nnc1SCC(=O)NC1CCCCC1,21%,9%,-3,17,-5%,6
CCCC(=O)Nc1nc2c(s1)CC(C(C)(C)C)CC2 (stereo not drawn),/,/,/,28,/,/
COCC1CCN(C(=O)C2CCC(=O)N(C3CCCC3)C2)CC1 (stereo not drawn),9%,11%,15*,55,-5%,49
CCOC(=O)c1ccc(N2C(=O)c3n[nH]c(-c4ccco4)c3C2c2ccccc2OC)cc1 (stereo not drawn),/,/,/,-101*,/,/
CCOC(=O)c1[nH]c(C)c(CCC(=O)NCc2ccc(N(C)C)cc2)c1C,/,/,/,6,/,/
O=C(N/C(=C/c1ccc(Cl)cc1)C(=O)N1CCOCC1)c1ccccc1,33%,0%,-2,-78*,6%,-7
N#Cc1ccccc1NC(=O)C1SC(=Nc2ccccc2)C(C(=O)Nc2ccc(Cl)cc2)=C1N (stereo not drawn),10µM*,-10%,12,25,0%,1
Cc1ccc(C(=O)C(C)Sc2nnc(N)s2)cc1 (stereo not drawn),7%,7%,15*,5,3%,25
Cc1ccc(-c2nc(SCC(=O)Nc3cc(C)on3)c3c(=O)n(C)c(=O)n(C)c3n2)cc1,/,3%,1,9,-25%,-10
Cc1ccnc2nc(C(=O)Nc3cc(Cl)ccc3N3CCOCC3)nn12,-15%,0.15µM*,0,-11,0.23µM*,-9
Cc1ccc(/C(N)=N/OC(=O)Cc2cccs2)cc1,12%,232%,50*,46,163%,143*
COCC(=O)N1CCC(Oc2ccc(C(=O)N[C@H](C(=O)OC)C(C)C)cc2)CC1,8%,1%,-3,-10,?,-3
O=C(COC(=O)CCC(=O)c1cccs1)NC(=O)c1ccc(OC(F)F)cc1,4%,-4%,-2,?,62%,-9
CCCCN1C(=O)/C(=C2/Sc3ccc(OC)cc3N2CC)SC1=S,0%,31%,-2,/,9.3µM*,/
Cc1cnc(C(=O)Nc2nccs2)cn1,25%,62%,64*,13,90%,108*
SMILES,HCV inh,Pf growth 48h,CHX counter,HCMV antiviral,Pf growth 96h,Shiga inhibitor
Cc1cc(Nc2ccc(C(C)C)cc2)nc(-n2nc(C)cc2C)n1,/,/,/,-91*,/,/
Cc1ccc(-c2nnc(SCC(=O)N3CCCC3)o2)cc1C,-4%,11%,36*,126,214%,72*
CCc1cccc(C)c1NC(=O)C1CCN(c2nn3c(=O)cc(C)nc3s2)CC1,2%,-11%,-7,-27,9.3µM*,-4
COc1ccccc1N(CC(=O)N(CC(C)C)CC(C)C)S(=O)(=O)c1cccs1,?,?,-2,19,?,34
O=C(CSc1ccc(-c2ccc(F)cc2)nn1)N1CCOCC1,11%,62%,20*,-29,1%,100
Cc1cnc(NC(=O)CC2CCCC2)s1,23%,235%,49*,7,258%,105*
CC(Oc1cccnc1[N+](=O)[O-])C(=O)N1CCc2ccccc21 (stereo not drawn),-13%,/,/,26,/,/
